Experimental data from PubChem BioAssay (NCATS).
A number with no mark means an inactive call. Records with an inconclusive call do not appear. The source made the active and inactive calls. Unless noted, the call rests on the fitted dose curve; in most records, active means well fitted curve in either direction with a large enough effect (not every such curve was filed as active); inconclusive means small, poorly fitted or top-dose-only effect, or another doubt; inactive means flat fitted curve, though single readings scatter.

Legend:
[1] = NFAT Signaling Pathway (AID 444); details: Jurkat NFAT-bla M1, carbachol, beta-lactamase ratio, 5 h; at 17.2 µM (top of the series) unless noted;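 further: carbachol stimulus at about its EC50 of 1 µM final; on the % scale 0 is the no-effect control and ±100 the full control effect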
In short: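 Jurkat cells with NFAT-driven β-lactamase reporter and co-expressed M1 receptor, stimulated with carbachol (final 1 uM, ~EC50), compound titration, 5 h at 37 °C. CCF4 loaded 1 h at RT; 460/530 nm ratio gave %activity and AC50.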

[2] = Stat Signaling Pathway (AID 446); details: ME-180 SIE beta-lactamase reporter, IL-6 stimulated, 5 h; at 17.2 µM (top of the series) unless noted;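 further: ME-180 cervical cancer cells given 40 pM IL-6 alongside compound; SIE-controlled beta-lactamase reporter measured as 460/530 nm FRET emission ratio; on the % scale 0 is the no-effect control and ±100 the full control effect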
In short: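 Reporter line: ME-180 cervical carcinoma, SIE-beta-lactamase. Treatment: compound with 40 pM IL-6, 5 hrs, 37 C, in low-serum OPTI-MEM with 10 mM HEPES pH 7.3. Detection: 460/530 nm fluorescence.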

[3] = target: Glucocorticoid receptor (Homo sapiens) (UniProt P04150); assay: GR-GFP Redistribution (AID 450;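 active means compounds whose dose series gives a full or clear partial fitted curve of increased nuclear translocation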; further: potency means the concentration at half of the fitted maximal effect)
[4] = qHTS Assay for Identification of Small Molecule Agonists for Hypoxia Response Element Signaling Pathway (AID 914; active means well fitted activation curve with a large enough effect in the signal ratio, with a control signal flat, not every such curve was filed as active; the % refers to the signal ratio; further: potency means the concentration at half of the fitted maximal effect); details: ME-180 (cervical carcinoma) HRE-bla reporter, beta-lactamase ratio, CoCl2, 17 h; activation: stronger effect = higher value
In short: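 qHTS titration; ME-180 HRE-bla cells; EC50 CoCl2 co-treatment, 17 h at 37 degrees Celsius; CCF4 dye, ex 405nm, em 460nm and 530nm; %Activity from ratio; AC50.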

Sequence of Glucocorticoid receptor (Homo sapiens) (P04150 whole entry, looked up): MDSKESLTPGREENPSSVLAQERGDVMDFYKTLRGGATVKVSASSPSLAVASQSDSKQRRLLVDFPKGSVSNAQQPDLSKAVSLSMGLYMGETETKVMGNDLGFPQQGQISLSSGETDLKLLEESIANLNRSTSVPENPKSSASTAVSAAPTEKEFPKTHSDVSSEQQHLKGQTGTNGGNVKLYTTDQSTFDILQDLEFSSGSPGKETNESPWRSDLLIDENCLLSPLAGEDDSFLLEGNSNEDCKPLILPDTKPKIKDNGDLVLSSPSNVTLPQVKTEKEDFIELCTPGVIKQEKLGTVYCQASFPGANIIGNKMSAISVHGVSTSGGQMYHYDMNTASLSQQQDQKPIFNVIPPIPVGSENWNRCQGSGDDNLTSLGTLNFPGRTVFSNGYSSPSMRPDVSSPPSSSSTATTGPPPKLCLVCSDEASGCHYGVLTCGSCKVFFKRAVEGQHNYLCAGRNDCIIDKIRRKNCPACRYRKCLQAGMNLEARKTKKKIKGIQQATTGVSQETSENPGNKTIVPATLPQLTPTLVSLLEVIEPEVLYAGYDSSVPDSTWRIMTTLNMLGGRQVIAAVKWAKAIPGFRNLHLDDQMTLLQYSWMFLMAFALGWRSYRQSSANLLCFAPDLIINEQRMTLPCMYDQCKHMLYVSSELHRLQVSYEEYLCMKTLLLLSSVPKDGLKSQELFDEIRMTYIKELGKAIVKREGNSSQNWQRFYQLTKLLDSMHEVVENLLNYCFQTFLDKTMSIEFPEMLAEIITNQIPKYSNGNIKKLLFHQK

Row | Compound | activity change, negative = inhibition [1] | activity, negative = inhibition [2] [%] | Potency [3] [µM] | Potency [4]
1 | COc1ccc(C(=O)N/C(N)=N/c2nc3ccccc3o2)cc1 | -19% | -5.99 | > 20.6 | 
2 | COc1cccc(-c2nnc3sc(-c4ccc(C)cc4)nn23)c1 | -10.2% | 1.68 | > 20.6 | 
3 | CCn1c(SC(C)C(=O)O)nc2sc3c(c2c1=O)CCC3 (stereo not drawn) | 17.5% | -5.33 | > 20.6 | 
4 | Cc1ccc(-n2ncc3c(NCc4cccnc4)ncnc32)c(C)c1 | -27.9% | -18.9 | > 20.6 | 
5 | COC(=O)c1ccc(-c2sc3nc(N4CCOCC4)c4c(c3c2N)CCCC4)o1 | -5.04% | -5.83 | > 20.6 | 
6 | CCOC(=O)CSc1nc(N)c2c3c(sc2n1)CCCC3 | -14.4% | -14.2 | > 20.6 | 
7 | Cc1nc2sc3c(NCc4ccco4)ncnc3c2c2c1COC(C)(C)C2 | -8.41% | -18.1 | > 20.6 | 
8 | Brc1cccc(-c2cnc3n2CCCCC3)c1 | -87.3% (active) | -10.7 | > 20.6 | 
9 | N#Cc1c(N2CCCCC2)nc(N2CCCCC2)c2c1CCN(Cc1ccccc1)C2 | -13% | 17.8 | > 20.6 | 
10 | Cn1c(=O)c2c(nc(NCc3ccc4c(c3)OCO4)n2Cc2ccc(F)cc2)n(C)c1=O | -10.4% | -22 | > 20.6 | 
11 | NC(=O)CSc1nnc2n(-c3ccccc3)c(=O)c3c4c(sc3n12)CCCCC4 | -30% | 9.67 | > 20.6 | 
12 | CCC1(C)Cc2ccccc2-c2nc(NCCO)n(-c3ccccc3)c(=O)c21 (stereo not drawn) | 6.29% | -2.14 | > 20.6 | 
13 | CCCSC1=C(C#N)C(c2ccc(OC)cc2)C2=C(CC(C)(C)CC2=O)N1 (stereo not drawn) | -24.7% | -13 | > 20.6 | 
14 | Cc1ccc(/C=c2\sc3n(c2=O)CN(c2ccc(Br)cc2)CN=3)o1 | -11.3% | 0.614 | > 20.6 | 
15 | COc1ccccc1Nc1ncc(-c2cccs2)s1 | 11.7% | -4.45 | > 20.6 | 
16 | CCCc1[nH]nc2c1C(c1c(C)nn(-c3ccccc3)c1Cl)C(C#N)=C(N)O2 (stereo not drawn) | 14.9% | -29.6 | > 20.6 | 
17 | Nc1c(Br)cc2oc(-c3ccccc3)nc2c1Br | 4.7% | 14.6 | > 20.6 | 

Row | Compound | activity change, negative = inhibition [1] | activity, negative = inhibition [2] [%] | Potency [3] [µM] | Potency [4]
18 | CC1(C)CC(=O)C(C=NCC(O)c2ccccc2)=C(O)C1 (stereo not drawn) | -0.832% | 8.79 | > 20.6 | 
19 | CCOc1cc2nc(-c3ccc(OC)c(OC)c3)nc(N3CCOCC3)c2cc1OC | -10.2% | -21.5 | > 20.6 | 
20 | COC(=O)c1sc(NC(=O)c2oc3ccccc3c2C)nc1C | -8% | 18.1 | > 20.6 | 
21 | COCCNc1cc(C)c(C#N)c2nc3ccccc3n12 | 12.9% | 4.06 | > 20.6 | 
22 | CCCc1cc(-n2ccnc2C)n2c(nc3ccccc32)c1C#N | 6.63% | -3.66 | > 20.6 | 
23 | COc1cc(C2C(C#N)=C(N)Oc3cc(C)n(CCc4ccccc4)c(=O)c32)cc2c1OCO2 (stereo not drawn) | -4.95% | -6.08 | > 20.6 | 
24 | COc1cc(C)nc(Oc2ccc(OCCOc3ccc(C)cc3)nn2)n1 | 5.08% | -5.96 | > 20.6 | 
25 | COc1cccc(OC)c1OCC(C)CNCC1CCCO1 (stereo not drawn) | -18.8% | 10.2 | > 20.6 | 
26 | c1ccc(N2CCN(c3nc(-c4ccccn4)nc4ccccc34)CC2)cc1 | 0.815% | -14.9 | > 20.6 | 
27 | Clc1ccc(-n2ncc3c(NCc4ccccn4)ncnc32)cc1 | -18.5% | -20.2 | > 20.6 | 
28 | CCOC(=O)c1cc(CC)sc1NC(=O)C1CC1 | 12.8% | -13.8 | > 20.6 | 
29 | Cc1nc(NCCN)c(C#N)c2c1COC(C)(C)C2 | -1.13% | 7.79 | > 20.6 | 
30 | Cc1nc2sc3c(c2c(=O)o1)CC(C)(C)OC3 | -10.1% | -8.31 | > 20.6 | 
31 | CCOC(=O)c1c(-c2cccs2)csc1NC(=O)c1ccncc1 | 27.6% | 1.61 | > 20.6 | 6.31 µM (active)
32 | Cc1cc(=O)[nH]c(SCC(=O)c2ccccc2)c1C#N | 14.5% | -5.21 | > 20.6 | 
33 | CC(C)Cc1nc(N2CCN(C(=O)C(C)C)CC2)c(C#N)c2c1CCC2 | -19.4% | 7.39 | > 20.6 | 
34 | CCCCCOc1ccc(Cl)cc1CN1CCOCC1 | 4.03% | 4.37 | > 20.6 | 
